FAS-TE inh = FAS thioesterase (human) inhibition | P49327 | recombinant FAS-TE, OMFH fluorogenic substrate, fluorescence endpoint | inhibition, % at 15 µM | hit rate 0.67% among 360,000;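 active = compounds whose normalised, plate-corrected inhibition of enzyme fluorescence in the single-dose primary screen is 50% or more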;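 note: 0% = DMSO with enzyme and 100% = substrate without enzyme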
MPTP block = inhibitors of mitochondrial permeability transition pore; isolated mouse mitochondria, Ca2+ swelling absorbance, 30 min; inhibition, % at 10 µM; hit rate 1.4% among 360,000; AID 602449;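 active = inhibition of 50% or more, scaled per plate between neutral and stimulator controls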;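 note: 0% = DMSO wells given calcium and 100% = 1 mM EGTA wells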
GRIN3A LBD mod = modulates the human NR3A ligand-binding domain; NR3A LBD differential scanning fluorimetry, Tm shift; 0% = protein alone, 100% = glycine-bound protein; Tm shift relative to glycine control, % at 25 µM; hit rate 2.5% among 340,000;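 active = melting temperature shift of at least 10% of the positive control shift, at one fixed dose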
Myeloid diff 2 = compounds promoting myeloid differentiation | hit rate 1% among 360,000 | calls only at 10 µM | ER-HoxA9 myeloid progenitors, lysozyme-GFP differentiation, flow cytometry;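 active = normalized GFP-positive differentiation at or above the plate's own cutoff, the solvent-only control mean plus 3 SD; inconclusive = no clear call, values can overlap the other calls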;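 note: cells exposed to compound for four days before flow analysis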
rCAG binder = molecules binding r(CAG) RNA repeats; r(CAG) RNA repeat, TO-PRO-1 dye displacement fluorescence; hit rate 1.3% among 370,000; inhibition, % at 3 µM; AID 651821;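 active = inhibition above the plate cutoff, the mean of all test compounds on that plate plus 3 SD, cut at about 35% in these data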;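 note: 0% = DMSO alone and 100% = 100 µM mitoxantrone as full dye displacement; higher means more dye released from RNA so lower well fluorescence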
MPTP counter = membrane potential counter-screen of mitochondrial pore inhibitors | shares compounds with MPTP block | isolated mitochondria, Rhodamine 123 fluorescence | inhibition, % at 10 µM | hit rate 78% among 5,000 | AID 624504; in the data active = inhibition above about 22%;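 note: 0% = DMSO vehicle and 100% = positive control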
MPTP abs DR = MPTP inhibition, dose response swelling confirmation. shares compounds with MPTP block. isolated mitochondria swelling, absorbance. IC50, µM. hit rate 58% among 780. AID 651561; in the data active = IC50 below about 20 µM
MPTP cs DR = active in counter-screen for permeability transition pore inhibitors | shares compounds with MPTP block | isolated mitochondria counterscreen, fluorescence read-out | IC50, µM | hit rate 49% among 780 | AID 651564; in the data active = IC50 below about 80 µM
* hit, by the source's call; i = inactive; ? = inconclusive; . = no result given; + = active, no number; ! = not active in a repeat. In the library only some 5.7% were active in any assay of this set; here they are far more common.

SMILES | FAS-TE inh | MPTP block | GRIN3A LBD mod | Myeloid diff 2 | rCAG binder | MPTP counter | others
COc1ccc(CC(=O)Nc2cccc(S(=O)(=O)N3CCCCCC3)c2)cc1OC | 6 | 87* | -14 | + | 2 | 81*
CC1CCCC(NC(=O)COC(=O)c2cccs2)C1C (centres undefined) | -1 | 0 | -2 | i | -1 | .
Cc1cccnc1NS(=O)(=O)c1cccc([N+](=O)[O-])c1 | -8 | 0 | -2 | i | 1 | .
CC(C)NC(=S)N/N=C/c1cc(Br)ccc1O | 10 | 93* | -2 | i | 9 | 61*
CNCCCC1Sc2ccccc2Oc2ccccc21 (centres undefined) | -10 | 79* | -1 | i | 13 | -5 | MPTP abs DR=5.1*;MPTP cs DR=>80
O=C(CN1C(=O)/C(=C\c2ccccc2Cl)Oc2ccccc21)NCc1cccnc1 | -3 | 2 | -1 | i | 3 | .
Cn1c([N+](=O)[O-])cnc1N1CCN(c2nncs2)C1=O | -2 | 0 | 2 | i | -1 | .
Cc1noc(C)c1C(=O)Nc1nccs1 | -4 | 1 | 1 | i | -4 | .
CC(C)c1nc(SCc2c(F)cccc2Cl)c2c(=O)n(C)c(=O)n(C)c2n1 | 31 | 94* | -1 | i | . | -6 | MPTP abs DR=>100;MPTP cs DR=>80
Cc1ccc(NC(=S)NC(C)CCc2ccccc2)cc1C (centres undefined) | 21 | 86* | -2 | i | 1 | 97*
CN(C)c1ccc(/C=C/c2ccc3c4ccccc4ccc3[n+]2-c2ccccc2)cc1 | -4 | 154* | 5 | . | 30 | 77*
C[C@@H]1ON(C)[C@H]2C[C@H]3c4cc(-c5ccc6c(c5)OCO6)ccc4CCN3C[C@@H]12 | . | . | . | . | 1 | .
CCc1nnc(NS(=O)(=O)c2ccc(N)cc2)s1 | 3 | 1 | -1 | i | 2 | .
Cc1cccc(NC(=O)CNC(=O)c2ccc(S(=O)(=O)NCc3ccco3)cc2)c1C | 0 | 1 | . | i | 2 | .
COC(=O)c1cc(NC(=S)Nc2cc(Cl)cc(Cl)c2)cc(C(=O)OC)c1 | 29 | 83* | 16* | i | 7 | 75*
COC(=O)c1ccc(N)cc1O | -17 | 0 | 3 | i | 0 | .
CC(C)(C)c1ccc(S(=O)(=O)N2CCC(N3CCCCC3)CC2)cc1 | -2 | 71* | 0 | i | -2 | 2 | MPTP abs DR=i;MPTP cs DR=27*
CCCn1c(N)c(N(CCOC)C(=O)Cc2ccc(S(=O)(=O)N3CCOCC3)s2)c(=O)[nH]c1=O | -7 | -2 | -1 | i | 10 | .
O=C(Nc1cc(S(=O)(=O)Nc2ccccc2Cl)ccc1O)c1sc2cc(Cl)ccc2c1Cl | 0 | 94* | 150* | + | 3 | 3
Cn1nc(CC(=O)Nc2cccc3ncccc23)c2ccccc2c1=O | -3 | 86* | 1 | i | -1 | 25*
O=C(CN(C(=O)CCC(=O)Nc1ccccn1)c1cccc(F)c1)NCc1ccco1 | -4 | 1 | 1 | i | -5 | .
O=C(N/N=C/c1ccccc1Cl)c1[nH]c2ccc(Br)cc2c1-c1ccccc1 | 41 | 82* | 29* | ? | 2 | 88*
COC(=O)c1ccc(NC(=O)c2cc(-c3ccncc3)nc3ccccc23)cc1 | 4 | -2 | -5 | i | 5 | .
S=C(NCC1CCCCC1)Nc1ccc(Oc2ccccc2)cc1 | 26 | 86* | 16* | i | 3 | 86*
CCN(CC)S(=O)(=O)c1ccc(NC(=O)Nc2cccc(C(F)(F)F)c2)cc1 | 30 | 84* | 31* | i | 35 | 74*
SMILES | FAS-TE inh | MPTP block | GRIN3A LBD mod | Myeloid diff 2 | rCAG binder | MPTP counter | others
Clc1ccc2[nH]cc(-c3nnnn3-c3ccccc3)c2c1 | 4 | 76* | 5 | i | 12 | 82*
CN(Cc1nccn1C)C(=O)c1cc(COc2ccc3ncccc3c2)on1 | -2 | 70* | 0 | i | -6 | 19 | MPTP abs DR=19*;MPTP cs DR=46*
O=C(NCCCCCCNC(=O)c1ccc(Br)s1)c1ccc(Br)s1 | -3 | 54* | 1 | i | 12 | 36*
O=C(O)c1ccc(NS(=O)(=O)c2ccc(NC(=O)c3ccccc3Cl)cc2)cc1 | -4 | -2 | -1 | i | 3 | .
Cc1ccc(NS(=O)(=O)c2ccc(-n3cccn3)cc2)cc1C | 9 | 2 | -10 | i | 1 | .
Cc1cc(NS(=O)(=O)c2ccc(NC(=O)CSc3nnc(-c4ccncc4)n3Cc3ccco3)cc2)nc(C)n1 | . | . | . | . | 17 | .
CCN(CCC(=O)Nc1ccc(Br)c(C)c1)Cc1ccccc1 | 7 | 80* | 0 | i | -9 | 5 | MPTP abs DR=i;MPTP cs DR=28*
O=S(=O)(Nc1cccnc1)c1ccc(C2CCCCC2)cc1 | -1 | 104* | 0 | i | 9 | 106*
COc1ccc(Cl)cc1Cn1c(C)c(C(=O)NCc2ccc(F)cc2)sc1=O | 25 | -1 | . | i | 5 | .
N#CNC(=Nc1cccc(F)c1)SCc1cccc(F)c1 | -7 | 84* | -5 | i | 10 | 74*
COc1ccc(OC)c(CCNC(=O)c2ccc3c(=O)[nH]c4c(C(=O)NC(C)C)sc(=S)n4c3c2)c1 | 33 | 24 | -6 | i | 11 | .
COc1cccc(NC(=O)N(C)C[C@H]2OCc3cn(nn3)CCCC(=O)N([C@@H](C)CO)C[C@@H]2C)c1 | -10 | -1 | . | i | 2 | .
Cc1ccc(NC2=C/C(=N/S(=O)(=O)c3cccs3)c3ccccc3C2=O)cc1C | -7 | 5 | -3 | i | 1 | .
CC(=O)Nc1cc(Cl)ccc1OS(=O)(=O)c1ccc(C)cc1 | -4 | 1 | -1 | i | -2 | .
COc1ccc(NC(=S)Nc2cccc(C(F)(F)F)c2)c(C)c1 | 2 | 78* | -2 | i | 1 | 104*
Cc1onc(-c2ccc(Cl)cc2Cl)c1-c1csc(COc2ccccc2)n1 | 20 | 0 | -3 | i | 0 | .
CCOC(=O)c1sc(=S)n(CC)c1NC(=O)c1ccccc1C | 2 | 5 | 0 | i | 3 | .
O=C(NCc1ccccc1)[C@@H]1CCCN1C(=O)[C@H]1CCCN1C(=O)c1ccc(F)c(C(F)(F)F)c1 | . | . | . | . | 1 | .
CC(c1ccco1)N(C(=O)Nc1ccc(Cl)cc1)c1ccccn1 (centres undefined) | 0 | 85* | 10* | i | 0 | 98*
Oc1ccc(Cl)cc1-c1cc(-c2ccccc2Cl)[nH]n1 | -8 | 61* | 10 | i | 11 | 67*
COc1ccc(-c2cc3ccccc3n2CC(O)Cn2nc(C)cc2C)cc1 (centres undefined) | 3 | 2 | -3 | i | -6 | .
Cc1ccc(-n2c(C)nnc2SCC(=O)N(C)C2CCS(=O)(=O)C2)cc1 (centres undefined) | 6 | 0 | 0 | i | 1 | .
COc1cccc(CNS(=O)(=O)c2ccc3c(c2)CC(C)N3C(=O)C2CC2)c1 (centres undefined) | -6 | 27 | 0 | i | -2 | .
CC(=O)NC(c1ccccc1)c1nc(-c2cccs2)cs1 (centres undefined) | 0 | 1 | . | i | 0 | .

High-throughput results from PubChem.
